Screen size: about 290,000 compounds; about 11,000 (3.8%) were called active. The full list was thinned out, with actives kept by preference. Values without a mark were called inactive.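 The calls were made as follows: active = mean replicate inhibition above about 79%, with every replicate also reaching it (limit read from the data); inconclusive = only one of the two criteria met; inactive = mean below limit and not every replicate reaching it.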
Each compound was assayed against FAD-linked sulfhydryl oxidase ALR (Homo sapiens) (UniProt P55789) (assay: ALR-catalysed DTT oxidation blockers – biochemical, H2O2 detection, HRP-luminol luminescence, single point, primary screen (AID 485317)). Details: purified ALR, stronger effect = higher value, concentration not given here.
FAD-linked sulfhydryl oxidase ALR (Homo sapiens), sequence (P55789 whole entry, looked up): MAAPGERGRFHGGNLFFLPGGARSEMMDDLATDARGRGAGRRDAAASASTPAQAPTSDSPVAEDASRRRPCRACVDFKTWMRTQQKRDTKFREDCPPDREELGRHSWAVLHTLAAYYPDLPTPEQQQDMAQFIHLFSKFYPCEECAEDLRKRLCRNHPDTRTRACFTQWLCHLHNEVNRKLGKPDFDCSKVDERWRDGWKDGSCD

Row | Compound | inhibition
1 | CN(C)C(=O)COC(=O)c1cccc(S(=O)(=O)N2CC3(C)CC2CC(C)(C)C3)c1 (configuration not stated) | -0.802%
2 | C[C@H]1CN([C@@H](C)CO)C(=O)Cc2cc(NC(=O)Cc3ccccc3)ccc2O[C@H]1CN(C)S(=O)(=O)c1cccs1 | 2.5%
3 | O=C1Nc2ccccc2/C1=C/c1ccnc2ccccc12 | -5.03%
4 | Cc1ccc(S(=O)(=O)N(C)C)cc1NC(=O)COC(=O)/C=C/c1cccs1 | -0.0664%
5 | CCOc1ncccc1C(=O)OCc1cn2cc(Cl)ccc2n1 | -2.41%
6 | O=C(NCc1cccs1)c1ccc(CS(=O)Cc2ccccc2Cl)o1 (configuration not stated) | 21.5%
7 | CCCCNC(=O)Cn1nc(C)c(S(=O)(=O)N2CCOCC2)c1C | 3.23%
8 | CN(C)c1ccc(/C=N/NC(=O)c2ccc(Cn3cc(Br)cn3)o2)cc1 | 98.5% (active)
9 | COc1ccc(-c2csc(NC3OC(=O)c4ccccc43)n2)cc1 (configuration not stated) | 22.4%
10 | COc1ccc(N2CCN(Cc3nnc(-c4ccccc4)o3)CC2)cc1 | 35.1%
11 | CCOc1ccc(NC(=O)CSc2nc3ccccc3c(=O)n2Cc2cccs2)cc1 | -4.39%
12 | COc1ccccc1NC(=O)CSc1nnc(Cn2nnc(-c3ccccc3)n2)n1-c1ccccc1 | -1.41%
13 | C/C(CC(=O)Nc1ccc(N(C)C)cc1)=N\NC(=O)c1ccccc1F | 87.2% (active)
14 | O=C(C1Cc2ccccc2CN1C(=O)c1ccco1)N1CCN(c2ccccc2)CC1 (configuration not stated) | 50.3%
15 | O=C(Cc1ccc(Br)cc1)NCCc1ccccc1 | -8.61%
16 | COc1ccc(C)cc1NC(=O)c1cc(-c2ccccc2)nc2c1cnn2C(C)C | -1.17%
17 | COc1ccc(OCC(=O)Nc2ccc(N3CCC(C)CC3)cc2)cc1 | 1.79%
18 | COc1cc(/C=N/NC(=O)c2cc(-c3ccccc3C)nc3ccccc23)cc(OC)c1O | -3.08%
19 | Nc1c(C(=O)OCC(=O)Nc2ccc(OC(F)F)cc2)[nH]c(=O)[nH]c1=O | 9.56%
20 | Cc1nn(C)cc1C(=O)NNC(=S)Nc1ccc(Cl)cc1 | 49.6%
21 | COc1ccc(N2CCN(S(=O)(=O)c3ccc4c(c3)N(C(C)=O)CCO4)CC2)cc1 | 89.8% (active)
22 | COc1cccc(OC)c1C(=O)N1CCN(Cc2cccnc2)CC1 | 6.59%
23 | Nc1c(NCCc2ccccc2)c2ccccc2oc1=O | 98.8% (active)

Row | Compound | inhibition
24 | Cc1ccc(NC(=O)C2CC2)cc1S(=O)(=O)N1CCOCC1 | -0.606%
25 | Cc1csc(=NC(=O)c2ccccc2)n1CCO | 99% (active)
26 | Cc1ccc(Nc2ccc(C(N)=O)cc2[N+](=O)[O-])cc1 | -3.97%
27 | CCN(CC(=O)Nc1cccc(S(=O)(=O)N2CCCCC2)c1)Cc1ccccc1 | -23.2%
28 | COc1ccc(NC(=O)CSc2nc(SC)ns2)c(OC)c1 | 84.5% (active)
29 | CC(=NCc1ccco1)c1c(C(F)(F)F)[nH]n(-c2nc3ccccc3s2)c1=O | 92.1% (active)
30 | Cc1nn(Cc2ccccc2)c(C)c1C(=O)NCCCN1CCCC1=O | -2.84%
31 | O=[N+]([O-])c1ccccc1Nc1ccc(O)cc1 | 99.6% (active)
32 | COc1ccc(C2=Nn3c(nnc3-c3ccccc3OC)SC2)cc1OC1CCCC1 | 0.67%
33 | COc1ccccc1N1CCN(C(=O)c2c(-c3c(Cl)cccc3Cl)noc2C)CC1 | 15.3%
34 | COCCNC(=S)N(Cc1cccnc1)Cc1ccc(OC)c(OC)c1 | -1.92%
35 | O=C(c1cccs1)N1CCC(c2nc3ccccc3s2)CC1 | 98.7% (active)
36 | CC(C)=C1SC(N2CCN(c3cccc(C)c3)CC2)=NC1=O | 4.81%
37 | CC(=O)Nc1ccc(S(=O)(=O)NC(C)C(=O)OCCOc2ccc(F)cc2)cc1 (configuration not stated) | 0.524%
38 | Cc1cccc(C(=O)NNC(=O)c2cccc([N+](=O)[O-])c2)c1 | 2.77%
39 | COc1ccc(-c2sc3ccc(OC)cc3c2C#Cc2ccccn2)cc1 | 0.498%
40 | COc1ccc(-c2nc3cnccn3c2NC2CCCCC2)cc1-c1cccc(Cl)c1 | 3.7%
41 | O=C(NC(=O)c1ccccc1)NC(=O)c1ccccc1 | 0.464%
42 | COc1cccc2sc3cc(NCC[C@@H]4CCCN4C)ccc3c(=O)c12 | -1.66%
43 | Cc1ccc(C)c(Cn2nnc3c(=O)[nH]c(C(=O)Nc4ccc(F)cc4)nc32)c1 | 95.6% (active)
44 | COC(=O)c1ccc(NS(=O)(=O)c2cc3c4c(c2)C(C)C(=O)N4CCC3)cc1 (configuration not stated) | -2.24%
45 | CCOC(=O)c1cnc2nc(SCc3ccccc3Cl)[nH]n2c1=O | 32.6%
46 | CN(CC(=O)Nc1ccc(Cl)cc1)CC(=O)Nc1cccc2ccccc12 | 2.05%

Row | Compound | inhibition
47 | COc1cc(Cl)c(C)cc1NC(=O)CSc1nnc(-c2cccnc2)n1Cc1ccco1 | 20.1%
48 | CC(C)COc1ccc(C(=O)NNC(=O)CCC(=O)c2cccs2)cc1 | -17.3%
49 | COc1ccc(C(CNC(=O)c2ccc(S(=O)(=O)Nc3ccccc3C)cc2)N2CCOCC2)cc1 (configuration not stated) | 1.74%
50 | NC(=O)NC(CC(=O)NNC(=O)c1ccccn1)c1ccc(Cl)cc1 (configuration not stated) | -14%
51 | O=C(CSC1=Nc2ccccc2C2=NC(CC(=O)NCc3ccco3)C(=O)N12)NCc1ccco1 (configuration not stated) | 6.97%
52 | Cc1ccc(C(=O)NCC(=O)NC2CC2)cc1 | 0.292%
53 | O=C(COC(=O)c1ccc([N+](=O)[O-])o1)NC12CC3CC(CC(C3)C1)C2 | -29.8%
54 | OC(CN1C2=NCCCN2c2ccccc21)c1ccc(Br)cc1 (configuration not stated) | 9.53%
55 | Cc1cc(O)c(C2(O)C(=O)Nc3ccccc32)cc1C (configuration not stated) | 16.1%
56 | S=c1[nH]nc(NCCc2ccccc2)s1 | 95.1% (active)
57 | CC(NC(=O)Nc1ccccc1)C(c1cccs1)N1CCN(c2ccccc2)CC1 (configuration not stated) | 1.95%
58 | COc1ccccc1-c1oc2ccccc2c1C#CCCCCO | -1.62%
59 | CCOC(=O)Cc1csc(SCc2cc(=O)oc3cc(O)ccc23)n1 | 97.7% (active)
60 | O=C(CSc1nnnn1-c1ccc2c(c1)CCC2)Nc1ccc2c(c1)OCCO2 | -26.1%
61 | O=c1cc(CO)oc(C(Nc2cccc([N+](=O)[O-])c2)c2ccccn2)c1O (configuration not stated) | 94.5% (active)
62 | Cc1c(C(=O)NNC(=O)c2ccncc2)oc2ccccc12 | 2.8%
63 | COc1cccc(NC(=O)NCc2ccc(F)cc2)c1 | -2.14%
64 | CC(C)(C)Nc1c(-c2cccs2)nc2ccccn12 | 98.7% (active)
65 | O=C(COC(=O)c1cccnc1Cl)NC(=O)NC1CCCCC1 | -0.213%
66 | CN(C)S(=O)(=O)c1ccc(C(=O)NCC2(N3CCOCC3)CCCCC2)cc1 | -19.4%
67 | CC(C)(C)S(=O)(=O)c1ccccc1-c1noc(-c2ccccc2)c1C(N)=O | -2.96%
68 | O=C(CSc1nc2ccccc2c(=O)[nH]1)Nc1nc(-c2ccc(Br)cc2)cs1 | -3.23%
69 | CCN1CCN(Cc2nc3c(c(=O)n(C)c(=O)n3C)n2CC(=O)c2ccccc2)CC1 | 98.2% (active)

Row | Compound | inhibition
70 | Cc1cccc(C(=O)N2CCCC(Nc3ccc(C(C)C)cc3)C2)n1 (configuration not stated) | 97.8% (active)
71 | C[C@H](NS(=O)(=O)c1ccc(Cl)cc1)C(=O)OCC(=O)N1CCOCC1 | -3.05%
72 | Cc1ccc2nc(C)cc(N/N=C/c3ccc(F)cc3)c2c1 | 68.2%
73 | Cn1c(SCC(=O)Nc2cccc(O)c2)nnc1-c1ccc(S(=O)(=O)N2CCOCC2)cc1 | 16.7%
74 | CC[C@@]12C(=O)N(c3ccccc3)C(=O)N1[C@H](c1ccc(Br)cc1)[C@@H]1C(=O)N(C(C)(C)C)C(=O)[C@@H]12 | -9.54%
75 | COc1cc(OC)cc(-c2c(-c3cccs3)c3cc(-c4ccc(OC)cc4F)ccc3n2C)c1 | -3.91%
76 | Cc1nc2nc(SCC(=O)Nc3cccc(F)c3)[nH]c2cc1Br | -13.2%
77 | COc1ccc(NS(=O)(=O)c2ccc(NC(C)=O)cc2)cc1OC | -18.8%
78 | CCOc1ccccc1NC(=O)CCc1ccc(C)o1 | 99.7% (active)
79 | O=C(NCCc1ccc(C(F)(F)F)cc1)c1ccc2c(c1)OCO2 | -2.72%
80 | Cc1ccc(N2NC(=O)/C(=C/C=C/c3ccco3)C2=O)cc1C | 97.4% (active)
81 | O=C(CSc1ccccn1)N1CCN(S(=O)(=O)c2ccc(Cl)cc2)CC1 | -0.731%
82 | Cc1occc1C(=O)N/N=C/c1ccc(-c2cccc([N+](=O)[O-])c2)o1 | -4.94%
83 | Cc1ccc(S(=O)(=O)N2CCN(C(=O)Cc3sc(C)nc3-c3ccc(F)cc3)CC2)c(C)c1 | -12.2%
84 | CCN(/N=C/c1ccccc1)c1cc(=O)n(C)c(=O)[nH]1 | -9.29%
85 | COc1ccccc1C(=O)NCCC(=O)NC(C)CCc1ccccc1 (configuration not stated) | -10.1%
86 | Cc1ccc(N2C(=O)C(Cc3ccccc3)NC2=S)cc1 (configuration not stated) | 25.5%
87 | COc1ccc2sc(-c3ccc(S(C)(=O)=O)cc3)c(C#Cc3cncn3C)c2c1 | 1.35%
88 | Cc1cccc(C(=O)NCCCN2CCCC2=O)c1 | -1.37%
89 | Cc1ccc(-c2nn(-c3ccc(F)cc3)cc2C(=O)NCC(c2cccs2)N2CCOCC2)cc1 (configuration not stated) | -3.7%
90 | C(=C\c1ccccc1)/CSc1nnc(-c2cccnc2)n1Cc1ccco1 | 87.9% (active)
91 | Cc1ccc(NC(=O)CSc2nn3c(=O)c(C)nnc3s2)cc1Cl | 98.9% (active)
92 | Cc1cc(=O)oc2cc(OCCC[n+]3ccccc3)ccc12 | -10.6%
